# This is part of a sample that, as a whole, favours compounds with a hit. Of some 79,000 tested, about 15% had one in any assay. Values without a mark were called inactive. The source made the active and inactive calls. No stated cut-off is given here; in the data, active means growth inhibition above about 70%; inactive means the rest.
# Columns and labels:
# [1] = NCI Yeast Anticancer Drug Screen. Data for the sgs1 strain (AID 173);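 further: 0% = growth of vehicle-only control cultures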; details: S. cerevisiae sgs1 mutant, hits give high values
# How it was run: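 Yeast mutant strains carrying defined defects in DNA damage repair or cell cycle control were exposed to test compounds. Growth inhibition was scored against vehicle-treated controls.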
# [2] = NCI Yeast Anticancer Drug Screen. Data for the mlh1 rad18 strain (AID 175); details: S. cerevisiae mlh1 rad18 strain growth inhibition, hits give high values
# How it was run: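 Growth inhibition of the yeast strain was measured after compound exposure and expressed relative to vehicle-treated controls. The strain carries defined defects in DNA damage repair.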
# [3] = NCI Yeast Anticancer Drug Screen. Data for the rad52 strain (AID 147);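 further: 0% = growth of vehicle-treated control cultures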; details: S. cerevisiae rad52 mutant growth inhibition, hits give high values
# How it was run: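 Yeast strain carrying a DNA damage repair alteration was exposed to test compounds. Growth inhibition was measured relative to vehicle-treated controls.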
# [4] = NCI Yeast Anticancer Drug Screen. Data for the wt1 strain (AID 149);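 further: 0% = growth of vehicle-treated wt1 cultures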; details: S. cerevisiae wt1 strain (SPY 50644) growth inhibition, hits give high values
# How it was run: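 Vehicle-normalised growth inhibition; strain wt1; compound exposure.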
# [5] = NCI Yeast Anticancer Drug Screen. Data for the rad50EPP+ strain (AID 151);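 further: 0% = growth of vehicle-treated control cultures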; details: S. cerevisiae rad50 mutant strain, hits give high values
# How it was run: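 Yeast strain carrying rad50 alteration (rad50EPP+) exposed to compounds; growth inhibition measured relative to vehicle-treated controls.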
# [6] = NCI Yeast Anticancer Drug Screen. Data for the rad50 strain (AID 155);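 further: 0% = growth of vehicle-only cultures of the same strain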; details: S. cerevisiae rad50 strain growth inhibition, hits give high values
# How it was run: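 A DNA repair-deficient yeast mutant serves as the test organism; compound-induced growth inhibition is calculated against vehicle-treated cells.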
# [7] = NCI Yeast Anticancer Drug Screen. Data for the mec2-1 strain (AID 157); details: S. cerevisiae mec2-1 strain, hits give high values
# How it was run: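 mec2-1 yeast strain, carrying an alteration in DNA damage repair or cell cycle control, was exposed to compounds; growth inhibition was measured relative to vehicle-treated controls.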
# [8] = NCI Yeast Anticancer Drug Screen. Data for the rad14 strain (AID 159);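 further: 0% = growth of vehicle-treated control cultures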; details: S. cerevisiae rad14 strain growth inhibition, hits give high values
# How it was run: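 Vehicle-treated cultures served as the baseline for growth inhibition of a DNA repair-mutant yeast strain exposed to each compound.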
# [9] = NCI Yeast Anticancer Drug Screen. Data for the sgs1 mgt1 strain (AID 161);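 further: 0% = growth of cultures given vehicle only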; details: S. cerevisiae sgs1 mgt1 strain, hits give high values
# How it was run: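 Percent growth inhibition was derived by comparing compound-exposed mutant yeast with vehicle-exposed cultures. The strain carries alterations in DNA damage repair.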
# [10] = NCI Yeast Anticancer Drug Screen. Data for the CLN2oe strain (AID 163);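 further: 0% = growth of vehicle-only control cultures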; details: S. cerevisiae CLN2oe strain, hits give high values
# How it was run: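 Yeast cells carrying a defined cell-cycle control alteration were exposed to test compounds. Growth inhibition was scored against vehicle-treated control cultures.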
# [11] = NCI Yeast Anticancer Drug Screen. Data for the cln2 rad14 strain (AID 165);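 further: 0% = growth equal to vehicle treated cultures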; details: S. cerevisiae cln2 rad14 strain, hits give high values
# How it was run: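 Yeast carrying cln2 and rad14 alterations (cell cycle control and DNA damage repair) were exposed to compounds. Growth inhibition was measured against vehicle-treated controls.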
# [12] = NCI Yeast Anticancer Drug Screen. Data for the bub3 strain (AID 167); details: S. cerevisiae bub3 mutant strain, hits give high values
# How it was run: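 Inhibition values come from growth of compound-treated mutant yeast normalised to vehicle-treated controls.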
# [13] = NCI Yeast Anticancer Drug Screen. Data for the wt2 strain (AID 169);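 further: 0% = growth of vehicle-treated yeast cultures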; details: S. cerevisiae wt2 strain growth inhibition, hits give high values
# How it was run: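 Yeast cells were exposed to test compounds, and growth inhibition was measured relative to vehicle-treated controls.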
# [14] = NCI Yeast Anticancer Drug Screen. Data for the mlh1 strain (AID 171);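 further: 0% = growth of vehicle-treated control cultures of the same strain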; details: S. cerevisiae mlh1 strain growth inhibition, hits give high values
# How it was run: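 Yeast carrying a defined genetic alteration in DNA damage repair or cell cycle control were exposed to test compounds. Growth inhibition was measured relative to vehicle-treated controls.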
# [15] = NCI Yeast Anticancer Drug Screen. Data for the rad18 strain (AID 177); details: S. cerevisiae rad18 mutant growth inhibition, hits give high values
# How it was run: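 Yeast carrying a defined DNA damage repair alteration were exposed to compounds. Growth inhibition was expressed relative to vehicle-treated controls.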
# [16] = at 5.0 µM (retest, dose inferred, filed as 0.5)
# [17] = at 50.0 µM (retest, dose inferred, filed as 5.0)
smiles,measurement,setting,value
On1cnc(=S)c2[nH]cnc21,growth inhibition,[1]; at 33.0 µM,-44%
same,growth inhibition,[1]; at 100.0 µM,-32%
same,growth inhibition,[2]; [16],60%
same,growth inhibition,[2]; [17],98% (active)
same,growth inhibition,[2]; at 50.0 µM,7.7%
Cc1ccc2c(ccc(/C=C/c3ccc(O)c4ncccc34)[n+]2C)c1,growth inhibition,[3]; at 1.2 µM,17%
same,growth inhibition,[3]; at 3.7 µM,46%
same,growth inhibition,[3]; at 11.0 µM,89% (active)
same,growth inhibition,[3]; at 33.0 µM,94% (active)
same,growth inhibition,[3]; at 100.0 µM,81% (active)
same,growth inhibition,[4]; at 1.2 µM,4%
same,growth inhibition,[4]; at 3.7 µM,30%
same,growth inhibition,[4]; at 11.0 µM,85% (active)
same,growth inhibition,[4]; at 33.0 µM,94% (active)
same,growth inhibition,[4]; at 100.0 µM,81% (active)
same,growth inhibition,[5]; at 1.2 µM,3%
same,growth inhibition,[5]; at 3.7 µM,27%
same,growth inhibition,[5]; at 11.0 µM,60%
same,growth inhibition,[5]; at 33.0 µM,87% (active)
same,growth inhibition,[5]; at 100.0 µM,79% (active)
same,growth inhibition,[6]; at 1.2 µM,1%
same,growth inhibition,[6]; at 3.7 µM,41%
same,growth inhibition,[6]; [16],40%
same,growth inhibition,[6]; at 11.0 µM,88% (active)
same,growth inhibition,[6]; at 33.0 µM,93% (active)
same,growth inhibition,[6]; [17],93% (active)
same,growth inhibition,[6]; at 100.0 µM,74% (active)
same,growth inhibition,[7]; at 1.2 µM,10%
same,growth inhibition,[7]; at 3.7 µM,37%
same,growth inhibition,[7]; [16],43%
same,growth inhibition,[7]; at 11.0 µM,89% (active)
same,growth inhibition,[7]; at 33.0 µM,93% (active)
same,growth inhibition,[7]; [17],94% (active)
same,growth inhibition,[7]; at 100.0 µM,77% (active)
same,growth inhibition,[8]; at 1.2 µM,-15%
same,growth inhibition,[8]; at 3.7 µM,37%
same,growth inhibition,[8]; at 11.0 µM,90% (active)
same,growth inhibition,[8]; at 33.0 µM,94% (active)
same,growth inhibition,[8]; at 100.0 µM,77% (active)
same,growth inhibition,[9]; [16],23%
same,growth inhibition,[9]; [17],98% (active)
same,growth inhibition,[9]; at 50.0 µM,82% (active)
same,growth inhibition,[10]; at 1.2 µM,-6%
same,growth inhibition,[10]; at 3.7 µM,18%
same,growth inhibition,[10]; at 11.0 µM,78% (active)
same,growth inhibition,[10]; at 33.0 µM,90% (active)
same,growth inhibition,[10]; at 100.0 µM,77% (active)
same,growth inhibition,[11]; [16],17%
same,growth inhibition,[11]; [17],95% (active)
same,growth inhibition,[11]; at 50.0 µM,84% (active)
same,growth inhibition,[12]; at 1.2 µM,18%
same,growth inhibition,[12]; at 3.7 µM,33%
same,growth inhibition,[12]; [16],10%
same,growth inhibition,[12]; at 11.0 µM,87% (active)
same,growth inhibition,[12]; at 33.0 µM,91% (active)
same,growth inhibition,[12]; [17],98% (active)
same,growth inhibition,[12]; at 50.0 µM,84.9% (active)
same,growth inhibition,[12]; at 100.0 µM,74% (active)
same,growth inhibition,[13]; at 1.2 µM,-16%
same,growth inhibition,[13]; at 3.7 µM,2%
same,growth inhibition,[13]; at 11.0 µM,53%
same,growth inhibition,[13]; at 33.0 µM,88% (active)
same,growth inhibition,[13]; at 100.0 µM,79% (active)
same,growth inhibition,[14]; at 1.2 µM,15%
same,growth inhibition,[14]; at 3.7 µM,60%
same,growth inhibition,[14]; at 11.0 µM,85% (active)
same,growth inhibition,[14]; at 33.0 µM,95% (active)
same,growth inhibition,[14]; at 100.0 µM,78% (active)
same,growth inhibition,[1]; at 1.2 µM,18%
same,growth inhibition,[1]; at 3.7 µM,45%
same,growth inhibition,[1]; at 11.0 µM,82% (active)
same,growth inhibition,[1]; at 33.0 µM,92% (active)
same,growth inhibition,[1]; at 100.0 µM,78% (active)
same,growth inhibition,[2]; [16],58%
same,growth inhibition,[2]; [17],91% (active)
same,growth inhibition,[15]; at 1.2 µM,17%
same,growth inhibition,[15]; at 3.7 µM,31%
same,growth inhibition,[15]; at 11.0 µM,80% (active)
same,growth inhibition,[15]; at 33.0 µM,91% (active)
same,growth inhibition,[15]; at 100.0 µM,63%
N#C/C(=C\c1ccccc1)c1ccccc1F,growth inhibition,[3]; at 1.2 µM,-1%
same,growth inhibition,[3]; at 3.7 µM,-3%
same,growth inhibition,[3]; at 11.0 µM,-2%
same,growth inhibition,[3]; at 33.0 µM,-1%
same,growth inhibition,[3]; at 100.0 µM,3%
same,growth inhibition,[4]; at 1.2 µM,1%
same,growth inhibition,[4]; at 3.7 µM,1%
same,growth inhibition,[4]; at 11.0 µM,2%
same,growth inhibition,[4]; at 33.0 µM,1%
same,growth inhibition,[4]; at 100.0 µM,1%
same,growth inhibition,[5]; at 1.2 µM,2%
same,growth inhibition,[5]; at 3.7 µM,2%
same,growth inhibition,[5]; at 11.0 µM,9%
same,growth inhibition,[5]; at 33.0 µM,16%
same,growth inhibition,[5]; at 100.0 µM,21%
same,growth inhibition,[7]; at 1.2 µM,2%
same,growth inhibition,[7]; at 3.7 µM,0%
same,growth inhibition,[7]; [16],-11%
same,growth inhibition,[7]; at 11.0 µM,4%
same,growth inhibition,[7]; at 33.0 µM,-4%
same,growth inhibition,[7]; [17],69%
same,growth inhibition,[7]; at 50.0 µM,41.7%
same,growth inhibition,[7]; at 100.0 µM,-4%
same,growth inhibition,[8]; at 1.2 µM,-2%
same,growth inhibition,[8]; at 3.7 µM,-1%
same,growth inhibition,[8]; at 11.0 µM,1%
same,growth inhibition,[8]; at 33.0 µM,1%
same,growth inhibition,[8]; at 100.0 µM,5%
same,growth inhibition,[9]; [16],-8%
same,growth inhibition,[9]; [17],90% (active)
same,growth inhibition,[9]; at 50.0 µM,45.9%
same,growth inhibition,[10]; at 1.2 µM,13%
same,growth inhibition,[10]; at 3.7 µM,9%
same,growth inhibition,[10]; at 11.0 µM,11%
same,growth inhibition,[10]; at 33.0 µM,14%
same,growth inhibition,[10]; at 100.0 µM,8%
same,growth inhibition,[11]; [16],-10%
same,growth inhibition,[11]; [17],17%
same,growth inhibition,[11]; at 50.0 µM,6.15%
same,growth inhibition,[12]; at 1.2 µM,-31%
same,growth inhibition,[12]; at 3.7 µM,-21%
same,growth inhibition,[12]; [16],-17%
same,growth inhibition,[12]; at 11.0 µM,-6%
same,growth inhibition,[12]; at 33.0 µM,-10%
same,growth inhibition,[12]; [17],88% (active)
same,growth inhibition,[12]; at 50.0 µM,34.9%
same,growth inhibition,[12]; at 100.0 µM,-7%
same,growth inhibition,[13]; at 1.2 µM,-3%
same,growth inhibition,[13]; at 3.7 µM,-2%
same,growth inhibition,[13]; at 11.0 µM,-1%
same,growth inhibition,[13]; at 33.0 µM,-1%
same,growth inhibition,[13]; at 100.0 µM,4%
same,growth inhibition,[14]; at 1.2 µM,-1%
same,growth inhibition,[14]; at 3.7 µM,2%
same,growth inhibition,[14]; at 11.0 µM,0%
same,growth inhibition,[14]; at 33.0 µM,-6%
same,growth inhibition,[14]; at 100.0 µM,10%
same,growth inhibition,[2]; [16],22%
same,growth inhibition,[2]; [17],96% (active)
same,growth inhibition,[2]; at 50.0 µM,67%
same,growth inhibition,[15]; at 1.2 µM,-2%
same,growth inhibition,[15]; at 3.7 µM,-5%
same,growth inhibition,[15]; at 11.0 µM,-7%
same,growth inhibition,[15]; at 33.0 µM,-14%
same,growth inhibition,[15]; at 100.0 µM,-15%
